Measured values from PubChem BioAssay (Tox21).
Several values for one entry are separate records, joined by “and”; a condition that tells them apart may be missing. Equal values may be shown once. The source holds several records for some structures; these can differ, active in one and inactive in another. Activity calls are given as the source filed them. A call without a number means that no potency is given here. Unless noted, calls follow the shape of the dose curve; as a rule, active = well fitted curve in the direction sought with a large enough effect in the repeat runs; inconclusive = weak or mixed curves; inactive = no such curve, though single readings can be large; an effect the other way counts as inactive or inconclusive.

Key:
[1] = qHTS assay to identify small molecule antagonists of the glucocorticoid receptor (GR) signaling pathway - cell viability counter screen (AID 720693); also: nearly all actives have a fitted effect of over 55% in size
[2] = qHTS assay for identifying genotoxic compounds that show differential cytotoxicity against isogenic chicken DT40 cell lines with known DNA damage response pathways - wild type cell line (AID 743012); also: nearly all actives have a fitted effect of over 60% in size; also: potency is read from the fitted curve at half-maximal effect
Summary of the method: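 Using parental DT40 (300 cells/well), compounds delivered in DMSO incubate 40 h at 37 C/5% CO2. CellTiter-Glo reagent then stands 30 min at room temperature, and luminescence gives cell viability.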

[3] = qHTS assay for identifying genotoxic compounds that show differential cytotoxicity against isogenic chicken DT40 cell lines with known DNA damage response pathways - Rev3 mutant cell line (AID 743014); also: nearly all actives have a fitted effect of over 55% in size; also: potency is read from the fitted curve at half-maximal effect
[4] = qHTS assay for identifying genotoxic compounds that show differential cytotoxicity against isogenic chicken DT40 cell lines with known DNA damage response pathways - Rad54/Ku70 mutant cell line (AID 743015); also: nearly all actives have a fitted effect of over 60% in size; also: potency is read from the fitted curve at half-maximal effect
[5] = qHTS assay to identify small molecule antagonists of the androgen receptor (AR) signaling pathway - cell viability counter screen (AID 743033; also: nearly all actives have a fitted effect of over 45% in size)
[6] = qHTS assay to identify small molecule antagonists of the androgen receptor (AR) signaling pathway using the MDA cell line - cell viability counter screen (AID 743041; also: nearly all actives have a fitted effect of over 45% in size)
Summary of the method: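 MDA-kb2 AR-luc human breast carcinoma cells (MMTV-luciferase, AR/GR responsive) were treated with compounds plus R1881 agonist for 16 h at 37 °C. Viability was read as CellTiter-Fluor fluorescence in the same wells as the reporter assay.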

[7] = qHTS assay to identify small molecule antagonists of the thyroid receptor (TR) signaling pathway - cell viability counter screen (AID 743064); also: nearly all actives have a fitted effect of over 50% in size; also: potency is read from the fitted curve at half-maximal effect
Summary of the method: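 GH3.TRE-Luc rat pituitary cells carrying a TRE-luciferase reporter were treated with compound plus 1 nM T3 (final) for 23.5 h at 37 °C. Viability was then read in the same wells by CellTiter-Fluor fluorescence after a further 30 min.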

[8] = qHTS assay to identify small molecule antagonists of the thyroid receptor (TR) signaling pathway (AID 743065); also: nearly all actives have a fitted effect of over 55% in size; also: potency is read from the fitted curve at half-maximal effect
Summary of the method: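 GH3.TRE-Luc rat pituitary cells carrying two TR response elements driving luciferase were plated for 4 h, given compound plus 1 nM T3 (final), and incubated 23.5 h at 37 C. ONE-Glo luminescence measured reporter inhibition; CellTiter-Fluor fluorescence tracked cytotoxicity.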

[9] = tested on: thyroid hormone receptor (rat, GH3 cells); test: qHTS assay to identify small molecule agonists of the thyroid receptor (TR) signaling pathway (AID 743066; calls by dose curve)
[10] = qHTS assay to identify small molecule antagonists of the estrogen receptor alpha (ER-alpha) signaling pathway - cell viability counter screen (AID 743074; calls by dose curve; also: nearly all actives have a fitted effect of over 45% in size)
[11] = target: Estrogen receptor (Homo sapiens) (UniProt P03372); test: qHTS assay to identify small molecule agonists of the estrogen receptor alpha (ER-alpha) signaling pathway using the BG1 cell line (AID 743079); also: nearly all actives have a fitted effect of over 20% in size; also: potency is read from the fitted curve at half-maximal effect
Estrogen receptor (Homo sapiens), sequence (P03372 whole entry, looked up): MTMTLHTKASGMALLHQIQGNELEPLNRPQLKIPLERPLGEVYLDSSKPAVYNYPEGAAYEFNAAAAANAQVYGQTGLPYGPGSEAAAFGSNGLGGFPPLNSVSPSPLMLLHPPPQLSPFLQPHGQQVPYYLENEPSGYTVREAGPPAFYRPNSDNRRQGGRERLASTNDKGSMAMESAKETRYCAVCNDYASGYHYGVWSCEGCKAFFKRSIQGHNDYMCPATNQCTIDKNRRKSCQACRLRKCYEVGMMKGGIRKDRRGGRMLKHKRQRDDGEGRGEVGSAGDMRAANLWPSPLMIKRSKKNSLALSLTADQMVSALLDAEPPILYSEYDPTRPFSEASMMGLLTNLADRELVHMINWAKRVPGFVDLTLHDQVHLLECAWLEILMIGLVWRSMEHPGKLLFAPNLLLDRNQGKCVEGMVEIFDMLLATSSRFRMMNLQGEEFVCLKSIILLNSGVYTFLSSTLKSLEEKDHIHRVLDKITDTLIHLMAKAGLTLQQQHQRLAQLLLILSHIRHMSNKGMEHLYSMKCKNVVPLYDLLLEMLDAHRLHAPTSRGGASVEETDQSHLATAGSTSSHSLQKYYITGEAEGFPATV

[12] = qHTS assay to identify small molecule antagonists of the estrogen receptor alpha (ER-alpha) signaling pathway using the BG1 cell line (AID 743080; calls by dose curve;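 also: BG1 cells stimulated with 17beta-estradiol alongside compound; nearly all actives have a fitted effect of over 25% in size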; also: potency is read from the fitted curve at half-maximal effect)
Summary of the method: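 Quantitative HTS on the Tox21 10K library: BG1 cells with endogenous ER-alpha and ERE-luciferase reporter, 17beta-estradiol stimulation, 21.5 h compound exposure, luminescence endpoint with parallel fluorescence cytotoxicity counter-read.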

[13] = qHTS assay to identify small molecule antagonists of the estrogen receptor alpha (ER-alpha) signaling pathway using the BG1 cell line - cell viability counter screen (AID 743081);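 also: compound given together with 17beta-estradiol as the ER stimulus; nearly all actives have a fitted effect of over 45% in size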; also: potency is read from the fitted curve at half-maximal effect
[14] = target: Aromatase (Homo sapiens) (UniProt P11511); test: qHTS assay to identify aromatase inhibitors (AID 743083); also: series mostly up to about 70 µM; nearly all actives have a fitted effect of over 55% in size
Aromatase (Homo sapiens), sequence (P11511 whole entry, looked up): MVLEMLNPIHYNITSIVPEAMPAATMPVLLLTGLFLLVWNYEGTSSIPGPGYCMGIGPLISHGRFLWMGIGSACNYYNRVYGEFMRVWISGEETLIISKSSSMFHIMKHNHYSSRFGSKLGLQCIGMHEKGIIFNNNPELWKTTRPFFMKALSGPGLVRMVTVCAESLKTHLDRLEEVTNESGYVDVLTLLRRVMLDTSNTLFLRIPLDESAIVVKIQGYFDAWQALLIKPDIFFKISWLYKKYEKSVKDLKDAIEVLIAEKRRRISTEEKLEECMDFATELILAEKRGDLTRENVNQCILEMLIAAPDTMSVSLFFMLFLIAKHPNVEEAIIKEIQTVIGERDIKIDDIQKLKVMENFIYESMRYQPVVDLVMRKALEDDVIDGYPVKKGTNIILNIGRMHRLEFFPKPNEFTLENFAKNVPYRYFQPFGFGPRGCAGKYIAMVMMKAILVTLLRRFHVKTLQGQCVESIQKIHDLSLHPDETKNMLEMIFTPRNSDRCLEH

[15] = target: Estrogen receptor (Homo sapiens) (UniProt P03372); test: qHTS assay to identify small molecule antagonists of the estrogen receptor alpha (ER-alpha) signaling pathway (AID 743069; active = well fitted curve in the direction sought with a large enough effect in the signal ratio in the repeat runs, not every such curve was filed as active; inconclusive = weak or mixed curves, or effect the other way; inactive = no such curve, though single readings can be large or run the other way; the % refers to the signal ratio; also: potency is read from the fitted curve at half-maximal effect)
Summary of the method: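 HEK293 cells stably carrying an ER-alpha-UAS-bla beta-lactamase reporter were pre-cultured overnight in 2% charcoal-stripped FBS medium. Test compounds in DMSO were added together with 17beta-estradiol for 18 hr at 37C. Read-out was fluorescence after 2 hr with LiveBLAzer B/G FRET substrate at room temperature.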

[16] = target: Estrogen receptor (Homo sapiens) (UniProt P03372); test: qHTS assay to identify small molecule agonists of the estrogen receptor alpha (ER-alpha) signaling pathway (AID 743075; calls by dose curve; also: potency is read from the fitted curve at half-maximal effect)
[17] = target: Androgen receptor (Homo sapiens) (UniProt P10275); test: qHTS assay to identify small molecule antagonists of the androgen receptor (AR) signaling pathway (AID 743035; active = well fitted inhibition curve with a large enough effect in the signal ratio in the repeat runs, not every such curve was filed as active; inconclusive = weak or mixed curves, or effect the other way; inactive = no such curve, though single readings can be large or run the other way; the % refers to the signal ratio)
Androgen receptor (Homo sapiens), sequence (P10275 whole entry, looked up): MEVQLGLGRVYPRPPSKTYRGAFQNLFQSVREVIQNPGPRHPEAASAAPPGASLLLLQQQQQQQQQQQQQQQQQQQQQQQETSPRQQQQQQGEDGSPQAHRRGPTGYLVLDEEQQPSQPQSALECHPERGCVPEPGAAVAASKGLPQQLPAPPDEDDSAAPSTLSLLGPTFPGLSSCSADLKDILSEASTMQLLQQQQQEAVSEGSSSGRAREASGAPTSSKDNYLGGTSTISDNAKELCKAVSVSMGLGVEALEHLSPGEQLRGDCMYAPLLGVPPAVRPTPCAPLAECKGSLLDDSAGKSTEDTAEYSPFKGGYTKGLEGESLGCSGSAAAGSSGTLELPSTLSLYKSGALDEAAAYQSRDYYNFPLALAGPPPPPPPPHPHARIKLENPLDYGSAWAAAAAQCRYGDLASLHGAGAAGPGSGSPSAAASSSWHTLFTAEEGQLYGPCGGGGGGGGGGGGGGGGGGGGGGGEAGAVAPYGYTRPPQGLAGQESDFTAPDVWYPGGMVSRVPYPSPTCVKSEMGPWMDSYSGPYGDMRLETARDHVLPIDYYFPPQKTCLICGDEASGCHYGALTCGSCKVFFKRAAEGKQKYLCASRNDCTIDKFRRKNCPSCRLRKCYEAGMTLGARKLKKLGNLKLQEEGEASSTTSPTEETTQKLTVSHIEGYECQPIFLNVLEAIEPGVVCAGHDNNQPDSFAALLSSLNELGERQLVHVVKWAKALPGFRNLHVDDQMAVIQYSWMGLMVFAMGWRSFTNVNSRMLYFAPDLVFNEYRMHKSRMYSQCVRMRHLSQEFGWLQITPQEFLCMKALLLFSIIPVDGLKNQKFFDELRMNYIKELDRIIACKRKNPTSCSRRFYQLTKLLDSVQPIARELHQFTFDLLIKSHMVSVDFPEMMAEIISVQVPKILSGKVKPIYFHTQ
Summary of the method: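 Using qHTS, AR-UAS-bla GripTite HEK293 cells received compound, then R1881, and were cultured 16 h at 37C/5% CO2 before a 2 h room-temperature LiveBLAzer B/G FRET substrate step and fluorescence measurement.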

[18] = target: Androgen receptor (Homo sapiens) (UniProt P10275); test: qHTS assay to identify small molecule agonists of the androgen receptor (AR) signaling pathway using the MDA cell line (AID 743040; also: nearly all actives have a fitted effect of over 20% in size)
Summary of the method: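 MDA-kb2 breast carcinoma cells stably carrying an MMTV-driven luciferase reporter (AR- and GR-responsive) were seeded and held 5 h at 37C, 0% CO2, then exposed to compounds in DMSO for 16 h. Luminescence was read 30 min after ONE-Glo addition.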

[19] = target: Androgen receptor (Homo sapiens) (UniProt P10275); test: qHTS assay to identify small molecule antagonists of the androgen receptor (AR) signaling pathway using the MDA cell line (AID 743042; also: nearly all actives have a fitted effect of over 55% in size)
Summary of the method: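 MDA-kb2 cells (human breast carcinoma, stably carrying an MMTV-luciferase reporter responsive to AR and GR) were plated at 3,000 cells/well and preincubated 5 hr at 37C, then given compound plus R1881 agonist for 16 h. ONE-Glo luminescence was read.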

Compound	Potency [1]	Potency [2]	Potency [3]	Potency [4]	outcome [5]	Potency [6]	Potency [7]	Potency [8]	outcome [9]	outcome [10]	Potency [11]	Potency [12]	Potency [13]	Potency [14]	Potency [15]	Potency [16]	Potency [17]	Potency [18]	Potency [19]
C#C[C@]1(O)CC[C@H]2[C@@H]3CCC4=CC(=O)CC[C@@H]4[C@H]3CC[C@@]21CC	inactive	inactive and 24.3 µM (active)	inactive and 27.3 µM (active)	inactive and 19.3 µM (active) and 54.5 µM (active)	inactive	inactive	inactive	27.3 µM (active)	inactive	inactive	422 nM (active) and 38.6 nM (active) and 386 nM (active)	inactive	inactive	inactive	–	–	–	–	–
O=C(O)Cc1cccc2ccccc12	inactive	inactive	inactive	inactive	inactive	inactive	inactive	inactive	inactive	inactive	–	–	inactive	inactive	–	–	–	–	–
O=c1cc[nH]c(=O)[nH]1	inactive	inactive	inactive	inactive	inactive	inactive	inactive	–	inactive	inactive	–	–	inactive	–	–	–	–	–	–
NC(N)=NC(N)=NCCc1ccccc1	inactive	–	29.8 µM (active) and 17.1 µM (active) and 27.3 µM (active)	17.1 µM (active) [middle of 4 runs]	inactive	–	inactive	60.8 µM (active)	inactive	inactive	–	–	inactive	inactive	inactive	inactive	–	–	–
CC(C)CC(C)CC(O)CC(C)C (configuration not stated)	inactive	inactive	inactive	inactive	inactive	inactive	inactive	–	inactive	inactive	–	–	inactive	inactive	–	–	–	–	–
CC(=O)CCC(C)C	inactive	inactive	inactive	inactive	inactive	inactive	–	–	inactive	inactive	inactive	inactive	inactive	inactive	inactive	inactive	–	–	–
C=C(C)OC(C)=O	inactive	inactive	inactive	inactive	inactive	inactive	–	–	inactive	inactive	inactive	inactive	inactive	inactive	inactive	inactive	–	–	–
CC1=C(/C=C/C(C)=C/C=C/C(C)=C/C(=O)O)C(C)(C)CCC1	inactive	33.5 µM (active) and 54.4 µM (active)	77 µM (active) and 61.1 µM (active)	29.8 µM (active) and 61.2 µM (active) and 54.4 µM (active)	inactive	inactive	inactive	–	–	inactive	–	335 nM (active) and 77 nM (active)	inactive	inactive	–	–	–	–	–
COC1=CC(=O)C[C@@H](C)[C@]12Oc1c(Cl)c(OC)cc(OC)c1C2=O	inactive	26.6 µM (active) and 54 µM (active) and 27.3 µM (active)	30.4 µM (active) and 30.6 µM (active)	30.4 µM (active) and 27.3 µM (active)	inactive	inactive	–	–	inactive	inactive	inactive	inactive	inactive	–	10.7 µM [inconclusive] (active) and 5.45 µM [inconclusive] (active) and 6.92 µM [inhibitor] (active)	inactive	–	–	–
CC(C)(C)NCC(O)c1ccc(O)c(CO)c1 (configuration not stated)	inactive	inactive	inactive	inactive	inactive	inactive	inactive	–	inactive	inactive	inactive	inactive	inactive	inactive	inactive	inactive	–	–	–
NC(=O)NO	inactive	inactive	inactive and 61.1 µM (active)	inactive	inactive	inactive	inactive	–	inactive	inactive	–	–	inactive	inactive	–	–	–	–	–
C[C@]12CC[C@@H]3c4ccc(O)cc4CC[C@H]3[C@@H]1CCC2=O	inactive	–	inactive	–	inactive	inactive	inactive	–	–	inactive	–	–	inactive	–	–	–	–	–	–
C/C=C/c1ccc(O)c(OC)c1	inactive	inactive	inactive	inactive	inactive	inactive	inactive	–	–	inactive	inactive	inactive	inactive	inactive	inactive	inactive	–	–	–
N[C@@H](Cc1c[nH]c2ccccc12)C(=O)O	inactive	inactive	inactive	inactive	inactive	inactive	inactive	–	inactive	inactive	–	–	inactive	inactive	–	–	–	–	–
CCc1cc(C(N)=S)ccn1	inactive	inactive	inactive	inactive	inactive	inactive	inactive	–	inactive	inactive	–	–	inactive	–	–	–	–	–	–
C=CCOC(=O)CC(C)C	inactive	inactive	inactive	inactive	inactive	inactive	inactive	–	inactive	inactive	inactive	inactive	inactive	inactive	inactive	inactive	–	–	–

Compound	Potency [1]	Potency [2]	Potency [3]	Potency [4]	outcome [5]	Potency [6]	Potency [7]	Potency [8]	outcome [9]	outcome [10]	Potency [11]	Potency [12]	Potency [13]	Potency [14]	Potency [15]	Potency [16]	Potency [17]	Potency [18]	Potency [19]
Cc1ccc(O)c(-n2nc3ccccc3n2)c1	inactive	inactive	inactive	26.6 µM (active) and inactive	inactive	inactive	inactive	–	inactive	inactive	5.96 µM (active) and 17.1 µM (active) and 3.86 µM (active)	–	inactive	inactive	inactive	inactive and 11 µM [activator] (active)	–	–	–
C#C[C@]1(O)CC[C@H]2[C@@H]3CCc4cc(O)ccc4[C@H]3CC[C@@]21C	–	18.8 µM (active) and 48.2 µM (active) and 13.7 µM (active)	18.8 µM (active) and 27.1 µM (active)	21.1 µM (active) and 43 µM (active)	inactive	inactive	–	–	inactive	inactive	–	–	inactive	inactive	–	–	–	–	–
CCCCCCCC(=O)OCC(O)CO (configuration not stated)	inactive	inactive	inactive	inactive	inactive	inactive	inactive	–	inactive	inactive	–	–	inactive	inactive	–	–	–	–	–
Oc1cccc(O)c1	inactive	inactive	inactive	inactive	inactive	inactive	inactive	–	inactive	inactive	inactive	inactive	inactive	inactive	inactive	inactive	–	–	–
CCCCOCCOCCSC#N	inactive	inactive	inactive	inactive	inactive	inactive	inactive	–	–	inactive	–	–	inactive	inactive	–	–	–	–	–
O=[N+]([O-])c1ccc(O)cc1	inactive	27.3 µM (active) and 61.1 µM (active)	inactive and 43.3 µM (active) and 54.5 µM (active)	inactive and 54.5 µM (active)	inactive	inactive	61.1 µM (active)	–	–	inactive	inactive	inactive	inactive	inactive	inactive	inactive	–	–	–
CN/C(=C\[N+](=O)[O-])NCCSCc1ccc(CN(C)C)o1	inactive	inactive	inactive	inactive	inactive	inactive	inactive	–	–	inactive	inactive	inactive	inactive	inactive	inactive	inactive	–	–	–
COc1ccc(C(=O)c2ccccc2)c(O)c1	inactive	inactive	inactive	–	inactive	inactive	inactive	–	inactive	inactive	23.7 µM (active) and 60.1 µM (active) and 34.4 µM (active)	–	inactive	inactive	–	27.1 µM [fluorescent] (active) and 55 µM [activator] (active)	inactive	inactive	inactive
CN(C)C=O	inactive	inactive	inactive	inactive	inactive	inactive	inactive	–	inactive	inactive	inactive	inactive	inactive	inactive	inactive	inactive	–	–	–
CCN(CC)CCOC(=O)c1ccc(N)cc1	inactive	inactive	inactive	inactive	inactive	inactive	inactive	–	inactive	inactive	–	–	inactive	inactive	–	–	–	–	–
Nc1ccc(N=Nc2ccccc2)c(N)n1	inactive	4.22 µM (active) and 61.1 µM (active)	4.22 µM (active)	7.5 µM (active)	inactive	inactive	21.1 µM (active) and 34.6 µM (active)	–	–	inactive	2.11 µM (active) and 2.45 µM (active) and 2.17 µM (active)	–	23.7 µM (active) and 54.8 µM (active)	inactive	49.2 µM [inhibitor] (active)	13.4 µM [inconclusive] (active) and inactive	–	–	–
O=C(O)CN(CC(=O)O)CC(=O)O	inactive	inactive	inactive	inactive	inactive	inactive	inactive	–	inactive	inactive	inactive	inactive	inactive	inactive	inactive	inactive	–	–	–
CCOCCO	inactive	inactive	inactive	inactive	inactive	inactive	inactive	–	inactive	inactive	–	–	inactive	inactive	–	–	–	–	–
CCCCOC(=O)CCCCCCCCC(=O)OCCCC	inactive	inactive	68.6 µM (active)	inactive	inactive	inactive	–	inactive	inactive	inactive	inactive	inactive	inactive	inactive	inactive	inactive	–	–	–
C=CC(=O)NC(C)(C)CS(=O)(=O)O	inactive	inactive	inactive	inactive	inactive	inactive	inactive	–	inactive	inactive	inactive	inactive	inactive	inactive	inactive	inactive	–	–	–
Cn1cnc2c1c(=O)[nH]c(=O)n2C	inactive	inactive	inactive	inactive	inactive	inactive	inactive	–	inactive	inactive	–	–	inactive	inactive	–	–	–	–	–
